Assay outcomes: PubChem, National Center for Advancing Translational Sciences (NCATS)
The sample as a whole holds a higher share of hits than the screen did.
SARS PLP yeast: inhibitors of SARS-CoV papain-like protease in yeast; Potency, µM (doses to about 32.9 µM), actives largely listed as activators; 0.19% of 330,000 active; AID 485353; S. cerevisiae expressing SARS-CoV PLpro, growth rescue; calls by dose curve; also: nearly all actives have a fitted effect of over 55% in size
AmpC no deterg: inhibitors of E. coli AmpC beta-lactamase without detergent; AmpC nitrocefin hydrolysis, absorbance 480 nm, 0.0001% Triton; Potency, µM (series often up to 57.1 µM), hits mostly inhibitors; 0.52% of 330,000 active; also: nearly all actives have a fitted effect of over 20% in size
Target sequence (P00811 whole entry, looked up): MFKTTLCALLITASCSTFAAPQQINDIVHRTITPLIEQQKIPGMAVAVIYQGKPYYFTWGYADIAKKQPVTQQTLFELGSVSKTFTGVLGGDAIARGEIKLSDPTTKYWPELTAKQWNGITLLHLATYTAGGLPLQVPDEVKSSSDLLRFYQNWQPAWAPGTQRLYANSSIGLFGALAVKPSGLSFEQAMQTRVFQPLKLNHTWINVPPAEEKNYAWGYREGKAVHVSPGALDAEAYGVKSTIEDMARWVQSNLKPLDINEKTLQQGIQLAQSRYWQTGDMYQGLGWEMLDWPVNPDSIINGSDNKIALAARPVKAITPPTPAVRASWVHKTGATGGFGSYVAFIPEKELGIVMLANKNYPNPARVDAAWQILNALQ
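AmpC (5.3 nM in the dispensed reagent) in 20 mM phosphate pH 7.0 with 0.01% (detergent screen) or 0.0001% Triton X-100 was preincubated with compounds for 15 min at room temperature. Nitrocefin was then added from an 800 uM solution, and hydrolysis was followed at 480 nm.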
AMA1 RON2 block: AMA1-RON2 (P. falciparum) interaction inhibition | AlphaScreen AMA1-biotinylated RON2 peptide binding | Potency, µM (series often up to 58.2 µM), most hits filed as inhibitors | 0.2% of 360,000 active; also: nearly all actives have a fitted effect of over 45% in size
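AMA1 (3D7) with his tag at 25 nM final met compounds first, then biotinylated RON2 peptide at 25 nM; detection used donor plus acceptor beads, 10 µg/mL apiece, read by AlphaScreen after 30 min at room temperature.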
AmpC inh detg: inhibitors of E. coli AmpC beta-lactamase with detergent. P00811. AmpC hydrolysis of nitrocefin, absorbance 480 nm, 0.01% Triton. Potency, µM (titrated, usually from 114 µM), usual class: inhibitors. 0.041% of 370,000 active; also: nearly all actives have a fitted effect of over 25% in size
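20 mM phosphate pH 7.0 + 0.01% (detergent screen) or 0.0001% Triton X-100; 5.3 nM AmpC reagent; cpd preinc 15 min RT; nitrocefin (800 uM stock) to start; A480 q20 s × 4 min; Activity was normalised to no-enzyme and no-compound control wells.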
Shiga inhibitor: inhibitors of Shiga toxin in Vero cells | Vero cells, Shiga toxin protein synthesis inhibition reporter | inhibition, % at 38.7 µM | 9.2% of 290,000 active | AID 2315; in the data active = inhibition mostly above about 28%, no sharp cut-off; inactive = mostly below about 43%
CHX counter: counter-screen hit for Shiga toxin inhibitors, cycloheximide; cell reporter, cycloheximide protein synthesis inhibition counterscreen; 12% of 300,000 active; max response, %; AID 2314; in the data active = max response mostly above about 13%, no sharp cut-off; inactive = mostly below about 14%; also: read at 38.3 µM for the half of the compounds with a filed dose
Large screens that a line does not name were inactive. Unless noted, calls follow the shape of the dose curve; as a rule, active = well fitted curve in the direction sought with a large enough effect; inconclusive = small, poorly fitted or top-dose-only effect, or another doubt; inactive = no such curve, though single readings can be large; an effect the other way counts as inactive or inconclusive.

CC1=NN(c2ccccc2)C(=O)/C1=C\C=C\c1ccccc1	AMA1 RON2 block 6.3µM
Cc1ccc(/C=C/c2nnc(-c3cccs3)o2)cc1	AmpC inh detg inconclusive, Shiga inhibitor 47.6, CHX counter 46.5
CC1(C(=O)NCCC(F)(F)F)Cc2c(-c3cccc(C(F)(F)F)c3)ccnc2O1 (centres undefined)	none (no result: SARS PLP yeast, AmpC no deterg, AmpC inh detg, Shiga inhibitor, CHX counter)
CCN(C(=O)CN1CCN(c2ccccc2O)CC1)c1c(N)n(Cc2ccccc2)c(=O)[nH]c1=O	none
OC1CCCN(C(=S)Nc2ccc(SC(F)F)cc2)C1 (centres undefined)	Shiga inhibitor 34, CHX counter 27
N#CCSc1ccccc1NC(=O)CN1C(=O)C2CC=CCC2C1=O (centres undefined)	none (no result: Shiga inhibitor, CHX counter)
O=C(CCC1CCCN(C(=O)c2cc(F)ccc2F)C1)N1CCN(c2ccccn2)CC1 (centres undefined)	none (no result: SARS PLP yeast, AmpC no deterg, AmpC inh detg, Shiga inhibitor, CHX counter)
CC(C)=N/N=c1\scc(C)n1Cc1ccco1	none
O=C(Nc1ccc(-c2nc3ccccc3o2)cc1)c1ccc2c(c1)OCO2	none (no result: SARS PLP yeast, AmpC no deterg)
COC(=O)c1ccc(NC(=O)CSc2nc3ncccc3[nH]2)cc1	CHX counter 12
O=C(Nc1ccc(-c2nc3ccccc3[nH]2)cc1)c1ccc(N2C(=O)CCC2=O)cc1	none
O=C(Nc1cccc(-c2nc3ncccc3o2)c1)c1sc2cc(Cl)ccc2c1Cl	Shiga inhibitor 44
COc1ccc2[nH]c(=O)c(CN(Cc3ccco3)Cc3nnnn3Cc3ccccc3)cc2c1	AmpC inh detg inconclusive
Cc1ccc(NC(=O)CC2SC(=O)N(c3ccccc3)C2=O)cc1 (centres undefined)	Shiga inhibitor 51, CHX counter 27
Cc1cc2ncc(-c3ccc(Cl)cc3)c(N)n2n1	Shiga inhibitor 64, CHX counter 43
C=CCn1c(SCC(=O)Nc2c(C)n(C)n(-c3ccccc3)c2=O)nc2ccccc2c1=O	none (no result: Shiga inhibitor, CHX counter)
Cc1ccc(NS(=O)(=O)c2ccccc2F)cc1S(=O)(=O)N1CCCCC1	none (no result: Shiga inhibitor, CHX counter)
O=C(O)COc1cccc(NC(=O)c2ccccc2)c1	SARS PLP yeast inconclusive
C=CCN1C(=O)CN=C1NCc1ccccc1	none
O=C(Nc1ccc(Oc2ccccc2)nc1)C1CCCCN1Cc1cccc(O)c1 (centres undefined)	none
O=C(N/N=C/c1ccc(F)cc1)c1ccc(OCc2ccccc2)cc1	none
CCOC(=O)c1sc2nc(-c3cccnc3)ccc2c1N	Shiga inhibitor 84, CHX counter 50
COc1cc(O)c(C(CCN2CCCC2)c2ccc3c(c2)OCO3)c(OC)c1 (centres undefined)	none
N#Cc1ccc(C(=O)OCC(=O)N2CCOCC2)cc1	none
O=C(Nc1cc(N2CCCCC2)ncn1)c1ccccc1	Shiga inhibitor 54, CHX counter 29
Cc1cc(C(=O)NCc2ccco2)no1	AmpC inh detg inconclusive
COc1ccc(C(=O)Nc2cccc(NC(=O)c3ccc(OC)c(OC)c3)n2)cc1OC	AmpC inh detg inconclusive, Shiga inhibitor 39, CHX counter 22
COC(=O)c1ccccc1NC(=O)Nc1ccc2c(c1)OCO2	CHX counter 16.4
CC(=O)Nc1ccccc1C(=O)C(=O)Nc1ccc(Cl)cc1	Shiga inhibitor 75, CHX counter 17
Cc1c(Cl)cccc1NC(=O)c1cccc(OC(F)F)c1	Shiga inhibitor 94, CHX counter 37
O=C(c1ccco1)N1CCN(c2ccc([N+](=O)[O-])cc2F)CC1	Shiga inhibitor 40, CHX counter 13
O=C1/C(=C\c2ccco2)SC(=S)N1Cc1ccccc1	AMA1 RON2 block inconclusive, AmpC inh detg inconclusive
Cc1noc(NS(=O)(=O)c2ccc(NC(=O)/C=C/c3ccc(C(C)C)cc3)cc2)c1C	none
N#Cc1ccsc1NC(=O)CSc1nncs1	none (no result: AmpC inh detg, Shiga inhibitor, CHX counter)
COc1cc(Nc2ccccn2)cc(C(=O)Nc2cccc(C(F)(F)F)c2)c1	none
O=C(O)c1ccc(N/N=C/c2ccc(-c3ccc(Cl)cc3Cl)o2)cc1	Shiga inhibitor 111, CHX counter 39
Cc1ccc(C(=O)COc2ccccc2N2C(=O)c3ccccc3C2=O)cc1	AmpC inh detg inconclusive
O=C(CSc1ccc(-c2cccnc2)nn1)c1ccc([N+](=O)[O-])cc1	none
CCn1ncc(Br)c1C(=O)Nc1ccc(C(=O)OC(C)C)cc1	CHX counter 27
CCOC(=O)c1sc2nc3c(cc2c1N)COC(C)(C)C3	Shiga inhibitor 29, CHX counter 38
